# Laboratory results published in PubChem BioAssay (NCI).
# Several values for one entry are separate records, joined by “and”; a condition that tells them apart may be missing. Identical values can stand only once. The panel holds about 83,000 compounds, 20% with a hit somewhere; the sample as a whole holds those more often.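 The test compound was applied at a single concentration to cells in 96-well plates for 48 hours, and percent growth was recorded.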 A number with no mark means an inactive call. Activity calls are given as the source filed them.
# Tested on: NCI-H322M lung
# Test: NCI-60 one-dose screen, 48 h (100 = growth as untreated, 0 = no growth, -100 = all killed)
# Conditions: 10 µM
# Procedure: Growth inhibition of the NCI-H322M human Non-Small Cell Lung tumor cell line is measured as a screen for anti-cancer activity. Cells are grown in 96 well plates and exposed to the test compound for 48 hours. Compounds are tested at a single concentration, which is 10^-5 M for most compounds. The reported endpoint is percent growth (GI% or GIPRCNT), where numbers from 0 - 100% represent growth inhibition, and numbers from -100% - 0 represent cell death. For example, a value of 40 represents 60% growth inhibition. A value of 0 means no net growth occurred over the course of the experiment. A value of -40 indicates 40% of cells at the beginning of the experiment died by the end of the experiment. A value of -100 means all cells are dead at the end of the experiment.
# NCI-60 Human Tumor Cell Lines Screen was performed using the standard one-dose NCI protocol, which is described in more detail at https://dtp.cancer.gov/discovery_development/nci-60/default.htm.
# Compounds with GIPRCNT values below 10 were considered active. Activity score was based on GIPRCNT using the following formula: […]
# Score is 0 for GIPRCNT values of 100 or above, 50 for GIPRCNT values of 0, and 100 for GIPRCNT values of -100.
row,SMILES,growth
1,COc1cc([N+](=O)[O-])c2ncccc2c1[N+](=O)[O-],103%
2,COc1cc2c(c(OC)c1OC)-c1ccc(O)c(=O)cc1[C@@H](NC(C)=O)CC2,57.5%
3,CC(=O)Nc1c2sscc-2n(C)c1=O,-100% (active)
4,COC12C(COC(N)=O)C3=C(C(=O)C(C)=C(N)C3=O)N1CC1C2N1C (stereo not given),30%
5,COc1cc([C@@H]2c3cc4c(c(O)c3C[C@H]3COC(=O)[C@@H]32)OCO4)cc(OC)c1OC,21.9%
6,COc1cc(/C=C\[N+](=O)[O-])ccc1O,85.7%
7,COc1cc(/C=C/[N+](=O)[O-])cc(OC)c1OC,36.1%
8,CCOP(=O)(OCC)/C(C#N)=C/c1ccc(Br)cc1,105%
9,S=C=NCCc1ccccc1,110%
10,CC[C@@H](C)[C@@H]1NC(=O)C(NC(=O)C(CC(C)C)N(C)C(=O)C2CCCN2C(=O)C(C)O)C(C)OC(=O)C(Cc2ccc(OC)cc2)N(C)C(=O)C2CCCN2C(=O)C(CC(C)C)NC(=O)C(C)C(=O)C(C(C)C)OC(=O)C[C@H]1O (stereo not given in full),-16.5% (active)
11,COS(=O)(=O)c1ccccc1,106%
12,NNc1ccccc1,114%
13,O=[N+]([O-])/C=C\c1ccc2c(c1)OCO2,113%
14,O=[P+](O)c1ccccc1,149%
15,Oc1c(Cl)cc(Cl)c2ccccc12.[Cu+2],92.1%
16,COC(=O)C1C(O)C(C)C(O)C(C)/C=C\C=C(C)C(=O)Nc2c(C)c(OC(C)=O)c3c(c2O)C(=O)C(C)=C2OCOC(=C23)C(C)=CC(C)(O)C(O)C(C)C1O (stereo not given),106%
17,COC(C(=O)C(O)C(C)O)C1Cc2cc3cc(OC4CC(OC(C)=O)C(OC5CC(O)C(OC)C(C)O5)C(C)O4)cc(O)c3c(O)c2C(=O)C1OC1CC(OC2CC(OC3CC(C)(O)C(OC(=O)C(C)C)C(C)O3)C(O)C(C)O2)C(O)C(C)O1 (stereo not given),7.22% (active)
18,COc1cc(/C=C/[N+](=O)[O-])cc(Br)c1OC,99.5%
19,Oc1c(I)cc(I)cc1I,110%
20,COc1ccc2c(ccc3oc([N+](=O)[O-])cc32)c1,-10.7% (active)

row,SMILES,growth
1,COc1cc2c(cc1OC)C13CCN4CC5=CCOC6CC(=O)N2C1C6C5CC43 (stereo not given),118% and 144%
2,CC1CCC2(OC1)OC1C(O)C3C4CCC5CC(OC6OC(CO)C(OC7OC(CO)C(O)C(OC8OCC(O)C(O)C8O)C7OC7OC(CO)C(O)C(OC8OC(CO)C(O)C(O)C8O)C7O)C(O)C6O)C(O)CC5(C)C4CCC3(C)C1C2C (stereo not given),13.2%
3,COc1ccccc1/C=C/[N+](=O)[O-],102%
4,Cn1c(O)c(N=O)c(=O)n(C)c1=O,97.1% and 101%
5,O=C1C=Cc2ccccc2C1=O,100%
6,C=NCC#N,107% and 118%
7,CCCCCCCC[N+]12CN3CN(CN(C3)C1)C2,84.8%
8,CCOP(=O)(OCC)C(O)c1ccccc1Cl (stereo not given),93.8%
9,O=[N+]([O-])c1ccc(Br)c([N+](=O)[O-])c1,115%
10,CC/C(=C/c1ccc(OC)cc1)[N+](=O)[O-],86%
11,O=[N+]([O-])c1ccc(N(CCO)CCO)c2c1no[n+]2[O-],-16% (active)
12,CC12OOC(c3ccccc31)c1c2ccc2ccccc12 (stereo not given),76.8%
13,CS(=N)(=O)CCC(N)C(=O)O (stereo not given),108%
14,O=C(CBr)Nc1ccc(Cl)cc1,101%
15,O=C(CBr)Nc1ccccc1,97.9%
16,CC[C@@]1(O)C[C@H](OC2CC(N(C)C)C(O)C(C)O2)c2c(cc3c(c2O)C(=O)c2c(O)ccc(O)c2C3=O)[C@H]1C(=O)OC (stereo not given in full),-78.6% (active)
17,CC(C)c1cc([N+](=O)[O-])cc([N+](=O)[O-])c1O,112%
18,Oc1ccccc1-c1ccccc1,91.5% and 109%
19,O=C(O)c1cc(Cc2ccc(O)c(C(=O)O)c2)ccc1O (tested in a mixture with another compound),87%
20,O=C1CCC(=O)N1SC(Cl)(Cl)Cl,106%
